Compound activity (PubChem BioAssay)
ERp5 inh = inhibitors of ERp5-driven insulin aggregation, primary screen, biochemical, turbidity, absorbance 650 nm, single point; 90 min; Protein disulfide-isomerase A6 (Homo sapiens), Q15084; actives 0.05% (n = 350,000); AID 651711, 2012; inhibition, % at 9.99 µM;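 active means mean replicate inhibition above about 25%, with every replicate also reaching it, limit read from the data, passing the limit was not always enough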
PvdQ acylase = P. aeruginosa PvdQ acylase inhibitors, primary screen, biochemical, fluorescence, plate reader and imaging, single point; actives 0.063% (n = 340,000); inhibition, % at 10 µM; purified PvdQ acylase; PvdQ acylase [Pseudomonas aeruginosa LESB58]; in the data active means inhibition above about 30%, passing the limit was not always enough
Vif inh = HIV Vif self-association inhibitors, primary screen, imaging, HEK293T, single point | inhibition, % at 7.49 µM | actives 0.35% (n = 340,000) | HEK293T cells, Vif self-association by quenched fluorescence, 24 h; in the data active means inhibition above about 50%, passing the limit was not always enough
Glyco luc inh = increase of ERlucT glycosylation luciferase signal, primary screen, N-linked glycosylation inhibitor project, D54 ERlucT cells, luminescence, set 2. reporter increase, % at 12.5 µM. actives 0.23% (n = 360,000). D54 ERlucT glycosylation luciferase reporter, 24 h; percent of 100 nM tunicamycin response;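 active means mean luciferase reporter signal, scaled so untreated is 0 and the glycosylation-blocking control 100, at or above a set limit in every replicate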;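 further: luciferase carries N-glycosylation sites so blocking glycosylation raises the light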
PDI inh = inhibitors of human PDI, primary screen, biochemical, turbidity, single point, plate reader. PDI insulin aggregation turbidity, A650, 90 min. inhibition, % at 10 µM. actives 0.052% (n = 350,000). AID 588391, 2011;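 active means mean inhibition across replicates of 30% or more, whatever share of single replicates reach that level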
Target sequence (P07237 whole entry, looked up): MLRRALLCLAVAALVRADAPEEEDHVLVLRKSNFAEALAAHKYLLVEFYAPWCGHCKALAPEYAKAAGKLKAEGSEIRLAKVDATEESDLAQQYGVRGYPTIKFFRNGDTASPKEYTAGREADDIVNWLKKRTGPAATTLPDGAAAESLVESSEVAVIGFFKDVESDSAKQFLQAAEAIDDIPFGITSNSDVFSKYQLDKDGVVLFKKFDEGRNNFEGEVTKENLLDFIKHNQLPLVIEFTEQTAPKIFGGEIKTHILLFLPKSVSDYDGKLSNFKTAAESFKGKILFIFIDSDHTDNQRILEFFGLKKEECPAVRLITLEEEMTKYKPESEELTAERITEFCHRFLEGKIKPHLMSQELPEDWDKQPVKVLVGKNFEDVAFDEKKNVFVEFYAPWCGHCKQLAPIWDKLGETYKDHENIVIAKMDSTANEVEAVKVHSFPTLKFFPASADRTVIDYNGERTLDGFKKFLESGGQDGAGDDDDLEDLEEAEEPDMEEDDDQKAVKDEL
Each line names hits and unclear results; the compound was inactive in the other large screens. Sampled rows, rich in hits. Any-hit rate of the full collection: about 0.56%.

O=[N+]([O-])c1ccc(Cl)cc1CN1CCCCCC1	none
Nc1ncnc2c1ncn2[C@@H]1O[C@H](CO)C[C@H]1O	Vif inh 56
Cn1c(O)c(N=Nc2nc(-c3ccccc3)cs2)c2ccccc21	none (no result: ERp5 inh)
Cc1[nH]c2ccccc2c1C1(O)C(=O)N(C(C)C)c2ccccc21 (stereo not drawn)	Vif inh 57 (no result: ERp5 inh)
CN(C)/N=C/c1ccc(Sc2ccc([N+](=O)[O-])cc2[N+](=O)[O-])o1	Glyco luc inh 27 (no result: ERp5 inh)
C[C@H](O)C#Cc1cnc2c(c1)C(=O)N([C@@H](C)CO)C[C@H](C)[C@H](CN(C)CC1CCCCC1)O2	ERp5 inh 32.2 (no result: PvdQ acylase, Vif inh, Glyco luc inh, PDI inh)
COc1cc(/C=C2/CCC/C(=C\c3cc(O)c(OC)c(Cl)c3)C2=O)cc(Cl)c1O	Glyco luc inh 35 (no result: ERp5 inh)
Nc1c(N(Cc2ccccc2)C(=O)COc2ccc([N+](=O)[O-])cc2)c(=O)[nH]c(=O)n1Cc1ccccc1	Glyco luc inh 123.1
Cc1ccc(NC(=O)NC(=O)N(C(C)C)S(C)(=O)=O)nc1	none
COc1ccc(NC(=O)CN2C(=O)NC3(CCCCCCC3)C2=O)cc1	none (no result: Vif inh)
COc1ccc(/C=N/NC(=O)c2cccc(NC(=O)c3ccccc3Cl)c2)cc1	Glyco luc inh 34
CC(C)c1ccc(NC(=O)CN2C(=O)NC3(CCCCCCC3)C2=O)cc1	Glyco luc inh 37
CCOC(=O)C1=C(C)N=c2s/c(=C\c3cccc(OCC(=O)O)c3)c(=O)n2C1c1ccccc1OC (stereo not drawn)	none
Cc1cccc(NC(=O)CNC(=O)Cn2ncc(Cl)c(Cl)c2=O)c1C	Vif inh 57 (no result: ERp5 inh)
Cc1ccc(S(=O)c2snnc2C)cc1 (stereo not drawn)	none
CCN(CC)CCn1c2ccccc2c2nc3ccccc3nc21	Glyco luc inh 129
O=C(CN(C(=O)c1csnn1)c1ccc(F)cc1)NCc1ccc2c(c1)OCO2	Vif inh 75
COc1ccc(OC)c(/C(O)=C/C(=O)C(=O)Nc2cc(C)cc(C)c2)c1	none (no result: ERp5 inh)
O=S(=O)(c1ccc(F)cc1)N1CCN(c2ncccn2)CC1	none
O=[N+]([O-])c1cccc(N(CC(O)CN2CCCC2)S(=O)(=O)c2ccccc2)c1 (stereo not drawn)	none
C[C@H](CO)N1C[C@H](C)[C@@H](CN(C)C(=O)Nc2ccc(F)cc2)Oc2ccc(NC(=O)CCC(F)(F)F)cc2C1=O	none (no result: PvdQ acylase, Vif inh, Glyco luc inh, PDI inh)
c1ccc(Nc2ccc3c4c(cccc24)CC3)cc1	Vif inh 111 (no result: ERp5 inh)
CC#CC[N+](C)(C)CCCCCCCCCC	none
O=C(NCC1CCCCC1)c1cc(Br)ccc1Cl	PvdQ acylase 33.9
CCN1/C(=C/c2ccc3ccccc3[n+]2CCCS(=O)(=O)[O-])C=Cc2cc(C)ccc21	none
CCc1ccc(NC(=O)Cn2c(=O)n(CCC(=O)NC3CCN(Cc4ccccc4)CC3)c(=O)c3ccccc32)cc1	Glyco luc inh 37.7
O=C1c2cccc3cc([N+](=O)[O-])cc(c23)C(=O)N1CC1CCCO1 (stereo not drawn)	none
CC(=O)c1c(C)[nH]c(C(=O)OCC(=O)N2CCCC2=O)c1C	none
N#Cc1c(C(F)(F)F)cc(-c2ccco2)nc1SCc1ccncc1	Vif inh active (no result: ERp5 inh)
O=C(/C=C/c1ccc([N+](=O)[O-])cc1)/C=C/c1ccco1	Glyco luc inh 31
O=C(CN1CCOCC1)NCC[C@H]1CC[C@@H](NS(=O)(=O)c2ccc(Cl)cc2)[C@H](CO)O1	none (no result: PvdQ acylase, Vif inh, Glyco luc inh, PDI inh)
C[C@H](NS(=O)(=O)c1c(Cl)cccc1Cl)C(=O)NNC(=O)COc1ccccc1F	Vif inh 52.5
Cc1c(Cl)cccc1NC(=S)N1CCN(Cc2ccc3c(c2)OCO3)CC1	Vif inh 53
COc1cc(OC)nc(Oc2ccccc2C(=O)Oc2cccc(C)c2)n1	Vif inh 74 (no result: ERp5 inh)
Nc1ncnc2c1ncn2[C@@H]1O[C@H](COP(=O)(O)OP(=O)(O)OP(=O)(O)O)[C@@H](O)[C@H]1O	none
COc1cc(C2c3cc4c(cc3OC(NNC(N)=S)C2C)OCO4)cc(OC)c1OC (stereo not drawn)	Vif inh 56.0
CC1(C)CC2(C)OC2C2(C1)N=NC(=Nc1ccccc1)O2 (stereo not drawn)	Glyco luc inh 45 (no result: ERp5 inh, PvdQ acylase, PDI inh)
CCOC(=O)C1=C(c2ccccc2)N=c2s/c(=C\c3cccc(O)c3)c(=O)n2C1c1cccs1 (stereo not drawn)	PDI inh 60.7 (no result: ERp5 inh)
COc1cccc(CNC(=O)COC(=O)c2ccc(-c3ccc(O)cc3)cc2)c1	Glyco luc inh 28 (no result: PvdQ acylase)
COc1ccc2c(c1)[C@H]1[C@H](CO2)[C@H](c2ccccc2)[C@]2(C)C(=O)Nc3cc(C)ccc3C(=O)N12	Glyco luc inh 51
CC(C)Oc1ccc(C(=O)NNC(=O)c2ccccc2C(=O)O)cc1	none (no result: Vif inh)
c1ccc(-c2cn3nc(-c4ccccc4)c(-c4ccccc4)nc3n2)cc1	Vif inh 157 (no result: ERp5 inh)
Cc1cc2oc(=O)cc(CN3CCN(C/C=C/c4ccccc4)CC3)c2cc1O	none (no result: ERp5 inh)
CC(=O)N(C)C[C@@H]1Oc2ncc(-c3ccc(F)cc3)cc2C(=O)N([C@H](C)CO)C[C@@H]1C	none (no result: PvdQ acylase, Vif inh, Glyco luc inh, PDI inh)
CN1C(=O)S/C(=C\c2ccc(-n3cncn3)cc2)C1=O	PvdQ acylase 48.0
CCCCOc1ncnc2c1[nH]c1ccccc12	Vif inh 88.3
COc1ccc(C2Nc3ccc4ccccc4c3-c3c2c(=O)oc2ccccc32)cc1 (stereo not drawn)	Glyco luc inh 109 (no result: ERp5 inh)
COc1ccc(OC)c(/C(O)=C/C(=O)C(=O)Nc2cc(C)ccc2OC)c1	Vif inh 61 (no result: ERp5 inh)
CCc1ccc(NC(=S)/N=C(\N)Nc2nc(C)c3cc(CC)ccc3n2)cc1	none
N=c1c(S(=O)(=O)c2ccc(Cl)cc2)cc2c(=O)n3ccccc3nc2n1CCc1ccccc1	Glyco luc inh 50.2
O=C(/C(=C\c1ccccc1)c1nc2ccccc2[nH]1)c1ccc(Cl)cc1	Glyco luc inh 33.8 (no result: ERp5 inh)
COCCn1c(SCC(=O)NCC(c2ccccc2)N(C)C)nc2sc3c(c2c1=O)CCC3 (stereo not drawn)	none
COc1cccc(OCC(O)CN2CCN(CCN3C(=O)c4cccc5cccc(c45)C3=O)CC2)c1 (stereo not drawn)	Glyco luc inh 34.3
CCC(C)NS(=O)(=O)c1ccc(S(=O)(=O)N(CCc2ccc(OC)c(OC)c2)Cc2cccs2)cc1 (stereo not drawn)	none
O=C(NCCc1ccccc1)c1cc(-c2ccco2)on1	Glyco luc inh 48.2
COc1cc2[nH]ccc(=O)c2cc1OC	none
Cc1cc(OCCn2cnc3ccccc3c2=O)ccc1[N+](=O)[O-]	none
CCc1cccc(NC(=O)CCS(=O)(=O)c2cc3c(cc2C)NC(=O)CO3)c1	Vif inh 134.1 (no result: PDI inh)
Cc1cc(CN(C)C(=O)c2ccc(OC3CCN(Cc4ccccn4)CC3)cc2)on1	none
CC(=O)NCC(=O)NC(C(=O)Nc1ccc2c(c1)OCCO2)c1ccc(C)cc1 (stereo not drawn)	none (no result: ERp5 inh)
Nc1ncnc2c1ncn2C1OC(CO)C2OC21 (stereo not drawn)	none (no result: PvdQ acylase, PDI inh)
COc1cc(CC(=O)OCC(=O)Nc2ccc(N3CCOCC3)cc2)cc(OC)c1OC	none
CNC(=O)COC(=O)c1cccnc1SC	none (no result: ERp5 inh, Vif inh)
